Assay outcomes from PubChem BioAssay.
Vaccinia mCherry = vaccinia inhibition (mCherry reporter). Potency, µM (doses to about 36.5 µM), hits mostly inhibitors. Vaccinia virus mCherry reporter infection, fluorescence. 310,000 compounds, 0.63% hits; calls by dose curve; tested in A549 cells; further: nearly all actives have a fitted effect of over 35% in size
Marburg entry inh = Marburg virus entry inhibition; Marburg virus pseudotyped entry inhibition, cell reporter; Potency, µM (highest dose often 37.8 µM), actives largely listed as inhibitors; 300,000 compounds, 1.8% hits; AID 540276; calls by dose curve; tested in HEK293 cells
LASV entry inh = blocks Lassa virus binding to or entry into cells. 300,000 compounds, 1.2% hits. Potency, µM (doses to about 37.9 µM), hits mostly inhibitors. Lassa virus pseudotype entry inhibition, cell reporter; calls by dose curve; tested in HEK293 cells; further: nearly all actives have a fitted effect of over 50% in size
Vaccinia Venus = vaccinia inhibition (Venus reporter). Vaccinia virus Venus reporter expression, fluorescence. Potency, µM (series often up to 36.5 µM), most hits filed as inhibitors. 330,000 compounds, 0.46% hits. AID 720580; calls by dose curve; tested in A549 cells; further: nearly all actives have a fitted effect of over 30% in size
FMDV antiviral = foot and mouth disease virus antiviral activity. 410,000 compounds, 1.2% hits. FMDV antiviral cell-based qHTS. AID 1159524. Potency, µM (highest dose often 57.9 µM), hits mostly inhibitors; calls by dose curve; tested in HEK293T cells; further: read-out not given here; nearly all actives have a fitted effect of over 45% in size
HCMV inh = inhibitors of human cytomegalovirus | HFF cells, HCMV-luciferase reporter, 72 h; hits give low values | activity change, negative = inhibition, % at 57.5 µM | 410,000 compounds, 4.5% hits; in the data active means activity change below about -60%; inconclusive means no clear call, values can overlap the other calls; inactive means above about -39%
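After 16 h attachment at 37C, HFF cells received test compound and HCMV-luciferase (1 PFU/cell); reporter luminescence read 72 h later, data normalized against buffer-only and known inhibitor Salinomycin.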
Hits are given with their value; [ ] = remark or other dose. Sampled rows, rich in hits. Any-hit rate of the full collection: about 6.5%.

For Cc1cccc(C)c1-n1nnnc1C1c2ccccc2C(=O)N1CCc1ccc(O)cc1 (centres undefined) the results were Vaccinia mCherry inactive, Vaccinia Venus inactive, FMDV antiviral inactive and HCMV inh inactive.
For COC(=O)C1=C(c2ccc(-c3ccccc3)c(F)c2)C[C@@H]2CC[C@H]1N2C(=O)N1CCCCC1 the results were Vaccinia mCherry inconclusive, Vaccinia Venus inconclusive, FMDV antiviral inconclusive and HCMV inh -75.1.
For COc1cc(-c2nc(SCC(=O)Nc3ccc4c(c3)OCO4)c(-c3ccccc3)[nH]2)cc(OC)c1OC the results were Vaccinia mCherry inactive, Marburg entry inh inconclusive, LASV entry inh inconclusive, Vaccinia Venus inactive, FMDV antiviral inactive and HCMV inh inconclusive.
For CCCNC(=O)NCCC12CC3CC(CC(C3)C1)C2 the results were Vaccinia mCherry inactive, Marburg entry inh inactive, LASV entry inh 2.5µM, Vaccinia Venus inactive, FMDV antiviral inactive and HCMV inh inactive.
For O=C(Cc1ccc(F)cc1)Nc1nc(-c2ccc(F)c(F)c2)cs1 the results were FMDV antiviral inconclusive and HCMV inh inactive.
Screening COc1ccc(C(=O)/C(=C\c2ccco2)N2C=CC=CC2=C(C#N)C#N)cc1 returned Vaccinia mCherry inconclusive, Marburg entry inh inconclusive, LASV entry inh inconclusive, Vaccinia Venus inconclusive and FMDV antiviral 11.2µM.
For COc1ccc(C(=O)NCc2oc(-c3ccccc3)cc2C(=O)O)cc1 the results were Vaccinia mCherry inactive[1.46 µM], Marburg entry inh inactive, LASV entry inh inactive, Vaccinia Venus inactive, FMDV antiviral inactive and HCMV inh -85.9.
For COc1ccccc1CN(Cc1nc2ccccc2c(=O)[nH]1)C(=O)Nc1ccc(C)cc1 the results were Vaccinia mCherry inactive, Marburg entry inh inactive, LASV entry inh inactive, Vaccinia Venus inactive and HCMV inh inactive.
For O=C(NCC1CCC2(CCN(Cc3cccc(-c4ccco4)c3)CC2)O1)c1ccccc1 (centres undefined) the results were Vaccinia mCherry inactive, Vaccinia Venus inactive and FMDV antiviral inactive.
For O=C(NC(NC(=S)Nc1ccccc1)C(Cl)(Cl)Cl)c1cccc(Cl)c1 (centres undefined) the results were Vaccinia mCherry inconclusive, Marburg entry inh inconclusive, LASV entry inh inconclusive, Vaccinia Venus inconclusive and HCMV inh -78.5.
O=C(Nc1ccc(Cl)cc1Cl)c1cc(S(=O)(=O)N2CCN(c3ccccc3F)CC2)ccc1F was read as Vaccinia mCherry inactive, LASV entry inh inactive, Vaccinia Venus inactive, FMDV antiviral inactive and HCMV inh -64.6.
For CC(=O)C1=C(C)N(Cc2ccccc2)C(=O)NC1CCc1ccccc1 (centres undefined) the results were Marburg entry inh inconclusive and LASV entry inh inactive.
Screening CN1CCN(CCc2nc3cc(NC(=O)COc4ccccc4)ccc3n2C)CC1 returned Marburg entry inh inactive, LASV entry inh inactive, FMDV antiviral inactive and HCMV inh inactive.
Screening CC(C)Oc1ccc(CN2CCC2(C)C(=O)Nc2cccc3cccnc23)cc1 (centres undefined) returned Vaccinia mCherry inactive, Vaccinia Venus inactive, FMDV antiviral inactive and HCMV inh -78.
For CCOC(=O)C1(Cc2ccccc2C(F)(F)F)CCN(C2CCSC2)CC1 (centres undefined) the results were Vaccinia mCherry inactive, Marburg entry inh inactive, LASV entry inh inactive, Vaccinia Venus inactive, FMDV antiviral inactive and HCMV inh inconclusive.
Screening CCOc1ccc2nc(NC(=O)C(NS(=O)(=O)c3cccc4nsnc34)C(C)C)sc2c1 (centres undefined) returned Vaccinia mCherry 7.9µM, Marburg entry inh inactive, Vaccinia Venus inconclusive, FMDV antiviral inactive and HCMV inh inactive.
CCN(c1ccccc1)S(=O)(=O)c1ccc(C(=O)Nc2ccncc2)cc1 was read as Vaccinia mCherry inactive, Marburg entry inh inconclusive, LASV entry inh inconclusive, Vaccinia Venus inactive, FMDV antiviral 25.1µM and HCMV inh inactive.
For CCC1CCCCN1S(=O)(=O)c1ccc(NC(=O)c2nc(SC)ncc2Cl)cc1 (centres undefined) the results were Vaccinia mCherry inactive, Marburg entry inh inconclusive, LASV entry inh inactive, Vaccinia Venus inactive, FMDV antiviral inactive and HCMV inh inconclusive.
For CN(C)c1ccc(C(=O)C=Cc2ccc([N+](=O)[O-])cc2)cc1 the results were Vaccinia mCherry inconclusive, Vaccinia Venus inactive, FMDV antiviral inactive and HCMV inh inactive.
O=c1c2ccccc2nc2n1CCN2Cc1ccc(Cl)cc1 was read as Vaccinia mCherry inactive, Marburg entry inh inconclusive, LASV entry inh inactive, Vaccinia Venus inconclusive and HCMV inh -88.
`CCCCC(=O)N1C(C)CCC1C` (centres undefined) gave Vaccinia mCherry inconclusive, Vaccinia Venus inactive, FMDV antiviral inactive and HCMV inh inactive.
`CCCOc1ccc(/C=N/NC(=S)Nc2ccccc2[N+](=O)[O-])c(O)c1` gave Vaccinia mCherry 2.82µM, Marburg entry inh inconclusive, LASV entry inh 8.2µM, Vaccinia Venus inconclusive, FMDV antiviral inconclusive and HCMV inh -100.8.
For Cc1[nH]nc2c1[C@@H](CCc1ccccc1)C(C#N)=C(N)O2 the results were Marburg entry inh inactive.
`S=C(NCc1ccco1)Nc1ccc(Oc2ccc(Cl)cc2)cc1` gave Vaccinia mCherry inactive[7.34 µM], Marburg entry inh inactive, LASV entry inh inactive, Vaccinia Venus inactive[7.34 µM], FMDV antiviral inactive and HCMV inh -60.
For O=C(c1cc(-c2ccncc2)nc2ccccc12)N1CCN(c2ccccc2O)CC1 the results were FMDV antiviral inactive and HCMV inh inactive.
Cc1nn(C)c(C)c1NC(=O)COc1ccc(Cl)cc1 was read as FMDV antiviral inconclusive and HCMV inh inactive.
Cc1ccc(-n2nnnc2SCn2nnc3ccccc3c2=O)c(C)c1 was read as Marburg entry inh inactive, LASV entry inh inconclusive, FMDV antiviral inconclusive and HCMV inh -86.
For Cc1ccc(C)c(C2NC(=O)c3ccccc3N2)c1 (centres undefined) the results were Vaccinia mCherry inconclusive, Vaccinia Venus inconclusive, FMDV antiviral inactive and HCMV inh -68.
For O=C(Nc1cccc(C(=O)OCc2cc(=O)n3c4c(sc3n2)CCCC4)c1)c1cccc(F)c1 the results were Vaccinia mCherry inactive, LASV entry inh inconclusive, Vaccinia Venus inactive, FMDV antiviral inactive and HCMV inh -74.
For CC1CCN(C(=O)c2[nH]cnc2C(=O)Nc2ccon2)CC1 the results were Vaccinia mCherry inactive, Vaccinia Venus inactive, FMDV antiviral inactive and HCMV inh inactive.
For CCOC(=O)c1ccc(N2C(=O)c3n[nH]c(C)c3C2c2cccc(Br)c2)cc1 (centres undefined) the results were Vaccinia mCherry inactive[7.34 µM], Marburg entry inh inconclusive, LASV entry inh inconclusive, Vaccinia Venus inactive[7.34 µM], FMDV antiviral inactive and HCMV inh inactive.
For COC(=O)c1ccccc1NC(=O)Cn1c(=O)n(CCCC(=O)NCc2ccccc2Cl)c(=O)c2ccccc21 the results were Vaccinia mCherry inactive, Marburg entry inh inactive, LASV entry inh inactive, Vaccinia Venus inactive, FMDV antiviral inactive and HCMV inh inactive.
Cc1cc2nc(-c3ccc(SCC(=O)Nc4ccc(S(=O)(=O)NC5CC5)cc4)nc3)[nH]c2cc1C was read as Vaccinia mCherry inactive, Marburg entry inh 4.5µM, LASV entry inh inconclusive, Vaccinia Venus inactive, FMDV antiviral inactive and HCMV inh inactive.
`CCOc1ccc2nc(NC(=O)Nc3ccccc3)sc2c1` gave Vaccinia mCherry inactive, Marburg entry inh inconclusive, LASV entry inh inconclusive, Vaccinia Venus inactive, FMDV antiviral inactive and HCMV inh inactive.
